The source of these data is PubChem BioAssay AID624141 (Broad Institute, 2012).

About 260 (1.5%) of roughly 17,000 compounds were called active.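 Rule for the calls: active = spot fluorescence over background with P-value below 7% in all four replicate spots, showing protein binding; inactive = the rest.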 Shown is part of a subset that was picked to be rich in actives.

Chain of Myc proto-oncogene protein (Homo sapiens) (P01106 whole entry, looked up): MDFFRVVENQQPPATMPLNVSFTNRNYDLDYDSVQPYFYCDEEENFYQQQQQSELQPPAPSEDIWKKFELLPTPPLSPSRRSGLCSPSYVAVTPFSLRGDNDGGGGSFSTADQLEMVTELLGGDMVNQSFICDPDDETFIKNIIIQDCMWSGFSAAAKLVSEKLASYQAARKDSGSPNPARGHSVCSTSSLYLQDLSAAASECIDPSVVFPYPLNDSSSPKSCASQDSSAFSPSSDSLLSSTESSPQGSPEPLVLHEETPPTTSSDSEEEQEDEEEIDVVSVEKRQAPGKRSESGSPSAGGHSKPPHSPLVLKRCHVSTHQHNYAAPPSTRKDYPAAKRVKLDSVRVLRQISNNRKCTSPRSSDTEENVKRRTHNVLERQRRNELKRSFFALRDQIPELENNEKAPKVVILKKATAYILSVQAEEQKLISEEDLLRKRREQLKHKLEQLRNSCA

This experiment concerns the target Myc proto-oncogene protein (Homo sapiens) (UniProt P01106). In words: small molecules binding His-tagged c-Myc – biochemical, small molecule microarray, anti-His fluorescence, primary screen (AID 624141).
Consider `COc1cc(CN2CCN(CCO)CC2)c([N+](=O)[O-])cc1OC`, for which the compound was called inactive. With `C[C@H](CO)N1C[C@H](C)[C@@H](CN(C)S(=O)(=O)c2ccc(Oc3ccccc3)cc2)OCc2cn(nn2)CCCC1=O`, the call was inactive. The same measure for `CC(C)NC(=O)N(C)C[C@H]1OCCCC[C@H](C)Oc2ccc(NC(=O)Nc3ccc4c(c3)OCO4)cc2C(=O)N([C@H](C)CO)C[C@@H]1C`: “inactive”; for `C[C@H](CO)N1C[C@H](C)[C@@H](CN(C)C)Oc2c(NC(=O)Nc3ccc(F)cc3)cccc2C1=O`: “inactive”; for `CCOc1ccc(NC(=O)C2CC(=O)n3c(nc4ccccc43)N2)cc1` (centres undefined): “inactive”. As to `CS(=O)(=O)N(CC(=O)Nc1ccc(C(N)=O)cc1)c1cccc(C(F)(F)F)c1`, the compound was classed as inactive.

Turning to `C/C=C1/[C@H](O[C@@H]2O[C@H](CO)[C@@H](O)[C@H](O)[C@H]2O)OC=C2C(=O)O[C@@H]3C[C@@H](C(C)CO)[C@H](COC(=O)C[C@H]21)[C@H]3C` (some centres undefined), the compound was called inactive. Under `COc1ccc(S(=O)(=O)N(C)C[C@@H]2Oc3ccc(NC(=O)CCC(F)(F)F)cc3C(=O)N([C@@H](C)CO)C[C@H]2C)cc1` stands “inactive”. With `Cc1cc(C(=O)c2ccccc2)ccc1OC(=O)COc1ccccc1[N+](=O)[O-]`, the call was inactive. As to `C/C=C(\C)C(=O)OC(/C=C/C(O)C(C)O)C1C=CC(=O)O1` (centres undefined), the compound was classed as inactive. The same measure for `COc1cccc(NC(=O)c2cc([N+](=O)[O-])ccc2NC(=O)CN2CCCCCC2)c1`: “inactive”; for `O=C(O)CCC(=O)Nc1ccc(-c2nc3ccccc3o2)cc1`: “inactive”. The same measure for `Cc1ccc(Cn2ncc3c(N4CCN(CCOc5ccc(C)cc5)CC4)ncnc32)cc1`: “inactive”; for `C/C=C(\C)C(=O)O[C@H]1C=CC(=O)O[C@H]1/C=C/[C@H](O)[C@H](C)O`: “inactive”; for `C[C@@H]1CN([C@@H](C)CO)C(=O)CCCn2cc(nn2)CO[C@@H]1CN(C)C(=O)C1CCCCC1`: “inactive”. The same measure for `C[C@@H]1CCCCO[C@@H](CN(C)Cc2ccc(C(=O)O)cc2)[C@H](C)CN([C@@H](C)CO)C(=O)c2cc(NC(=O)C3CCCCC3)ccc2O1`: “inactive”. Consider `Cc1cc2nc(-c3ccc(NC(=O)COc4ccccc4[N+](=O)[O-])cc3)oc2cc1C`, for which the call was inactive.

Take `CC(C)NC(=O)N(C)C[C@H]1OCCCC[C@@H](C)Oc2ccc(NC(=O)Nc3cccc4ccccc34)cc2C(=O)N([C@H](C)CO)C[C@@H]1C`: the result was inactive. As to `Cc1cc(C)nc(SC2CCCCC2NS(=O)(=O)c2ccc(Cl)cc2)n1` (centres undefined), the compound was classed as inactive. Regarding `CN(C)CCCSc1ccccc1NC(=O)/C=C/c1ccccc1`, the outcome was inactive. The same measure for `COC(=O)c1cc(C)sc1NC(=S)Nc1ncn(Cc2ccc(F)cc2Cl)n1`: “inactive”; for `CNC[C@@H]1Oc2c(NC(=O)Nc3ccccc3)cccc2C(=O)N([C@@H](C)CO)C[C@@H]1C`: “inactive”. Under `C[C@H](CO)N1C[C@H](C)[C@@H](CN(C)Cc2ccccc2)Oc2c(NC(=O)C3CCOCC3)cccc2C1=O` stands “inactive”.

For the compound `CC(=O)Nc1ccc(C(=O)CSc2nnc(C)s2)cc1`, the result was inactive.

As for `C[C@@H]1CCCCO[C@H](CN(C)C(=O)Nc2ccccc2)[C@H](C)CN([C@H](C)CO)C(=O)c2cc(NC(=O)Nc3ccccc3)ccc2O1`, the compound was called inactive.

In the case of `CCOC(=O)c1ccc(COC(=O)c2cc(=O)[nH]c3ccccc23)o1`, the call was inactive. Turning to `C[C@@H]1CN([C@@H](C)CO)C(=O)c2cccc(NC(=O)c3ccc(-c4nccs4)cc3)c2O[C@H]1CN(C)C(=O)Nc1ccccc1`, the outcome was inactive. Under `Cc1noc(C)c1S(=O)(=O)Nc1ccc2c(c1)C(=O)N([C@H](C)CO)C[C@@H](C)[C@@H](CN(C)Cc1ccccc1)OCCCC[C@@H](C)O2` stands “inactive”; under `C[C@H](CO)N1C[C@H](C)[C@H](CN(C)C)Oc2ccc(NC(=O)Nc3ccc(F)cc3)cc2CC1=O`, “inactive”.

For the compound `CCCCCc1ccc(/C=C/C(=O)Nc2ccccc2C(=O)O)cc1`, the outcome was active. The same measure for `COc1ccc(S(=O)(=O)Nc2cccc3c2O[C@H](CN(C)Cc2ccc4c(c2)OCO4)[C@H](C)CN([C@@H](C)CO)C3=O)cc1`: “inactive”; for `C[C@@H]1CCCCO[C@H](CN(C)C(=O)Nc2ccccc2)[C@H](C)CN([C@@H](C)CO)C(=O)c2cc(N(C)C)ccc2O1`: “inactive”; for `C[C@H](CO)N1C[C@H](C)[C@H](CN(C)C(=O)Nc2ccc(C(F)(F)F)cc2)Oc2ccc(NC(=O)Nc3ccccc3)cc2C1=O`: “inactive”. The same measure for `COc1ccc(NC(=O)N(C)C[C@@H]2OCCCC[C@H](C)Oc3ccc(NC(=O)c4ccccc4)cc3C(=O)N([C@H](C)CO)C[C@H]2C)cc1`: “inactive”; for `C[C@H](CO)N1C[C@H](C)[C@@H](CN(C)C(=O)Nc2ccccc2)Oc2ccc(NC(=O)C3CC3)cc2CC1=O`: “inactive”.

For `C[C@@H]1CCCCO[C@H](CN(C)Cc2ccccc2)[C@H](C)CN([C@@H](C)CO)C(=O)c2cc(NS(=O)(=O)c3ccccc3)ccc2O1`, the outcome was inactive. On to `CC(C)NC(=O)Nc1ccc2c(c1)C(=O)N([C@@H](C)CO)C[C@H](C)[C@H](CN(C)C(=O)c1ccccc1)OCCCC[C@@H](C)O2`, for which the call was inactive. Take `O=C(NCc1ccccc1)C1=C[C@H](C2CC2)C[C@H](OCc2ccc(CO)cc2)O1`: the compound was called inactive. The same measure for `Cn1nnc(NC(=O)COc2ccc(Cl)cc2Cl)n1`: “inactive”. For the compound `CCOc1ccc(OCC(=O)Nc2cc(C)c(Cl)cc2OC)cc1`, the result was inactive. `C[C@H](CO)N1C[C@H](C)[C@H](CN(C)Cc2ccc(C(=O)O)cc2)Oc2ccc(NC(=O)NC3CCCCC3)cc2C1=O`: the compound was classed as inactive. The same measure for `C[C@@H]1CCCCO[C@@H](CN(C)C(=O)c2ccccc2)[C@@H](C)CN([C@@H](C)CO)C(=O)c2cc(NS(=O)(=O)c3ccccc3)ccc2O1`: “inactive”; for `O=C(C1=C[C@H](c2coc3ccccc3c2=O)C[C@H](OCc2ccc(CO)cc2)O1)N1CCOCC1`: “inactive”; for `COc1cc(O)c2c(=O)c(O[C@@H]3O[C@@H](CO)[C@H](O)[C@H]3O[C@@H]3O[C@@H](C)[C@H](O)[C@@H](O)[C@H]3O)c(-c3ccc(O)cc3)oc2c1`: “inactive”. Under `C[C@H]1CCCCO[C@@H](CN(C)C(=O)c2ccccc2)[C@@H](C)CN([C@@H](C)CO)C(=O)c2cc(NS(=O)(=O)c3ccccc3)ccc2O1` stands “inactive”; under `COc1ccc(S(=O)(=O)N(C)C[C@H]2Oc3c(NS(=O)(=O)c4cccs4)cccc3C(=O)N([C@H](C)CO)C[C@@H]2C)cc1`, “inactive”; under `Cc1noc(C)c1S(=O)(=O)Nc1ccc2c(c1)CC(=O)N([C@@H](C)CO)C[C@H](C)[C@H](CN(C)S(=O)(=O)c1ccc(Cl)cc1)O2`, “inactive”. Under `C[C@H]1CN([C@@H](C)CO)C(=O)c2cc(NC(=O)Cn3cnnn3)ccc2O[C@H]1CN(C)C(=O)NC1CCCCC1` stands “inactive”; under `C[C@@H]1CN([C@H](C)CO)C(=O)c2cccc(NC(=O)Nc3ccccc3)c2O[C@@H]1CN(C)C(=O)NC1CCCCC1`, “inactive”; under `Cc1noc(C)c1S(=O)(=O)Nc1ccc2c(c1)C(=O)N([C@H](C)CO)C[C@H](C)[C@@H](CN(C)C(=O)CCC(F)(F)F)OCCCC[C@H](C)O2`, “inactive”. Take `Cc1noc(C)c1NC(=O)Nc1ccc2c(c1)CC(=O)N([C@@H](C)CO)C[C@@H](C)[C@@H](CN(C)C(=O)NC(C)C)O2`: the call was inactive. On to `CC(C)NC(=O)N(C)C[C@@H]1Oc2ccc(NS(=O)(=O)c3ccccc3)cc2C(=O)N([C@@H](C)CO)C[C@H]1C`, for which the compound was called inactive. The same measure for `Cn1c(SCc2nc3ccccc3c(=O)[nH]2)nnc1-c1cc2ccccc2o1`: “inactive”.

For the compound `COC(=O)COc1c(Sc2ccc([N+](=O)[O-])cc2)c(C)nn1-c1ccccc1`, the compound was called inactive.

Regarding `C[C@H](CO)N1C[C@H](C)[C@@H](CN(C)C(=O)NC2CCCCC2)Oc2c(NC(=O)Nc3ccc(F)cc3)cccc2C1=O`, the result was inactive.

As to `O=C1O[C@H](c2ccccc2)[C@H](c2ccccc2)N2[C@H]1[C@@H](C(=O)N1CCN(c3ncccn3)CC1)[C@]1(C(=O)Nc3ccccc31)[C@H]2c1ccc(OCCO)cc1`, the outcome was inactive. Under `C[C@@H]1CN([C@H](C)CO)C(=O)c2cc(NC(=O)c3ccncc3)ccc2O[C@@H]1CN(C)C(=O)Nc1ccc(F)cc1` stands “inactive”; under `COC1OC(O)C(O)C12CC[C@@]1(O2)[C@H](C)C[C@H]2OC(=O)[C@@]3(C)CCC[C@]1(C)C23` (some centres undefined), “inactive”; under `O=C1NC(Cc2c[nH]c3ccccc23)C(=O)N2CCCC12` (centres undefined), “inactive”.

In the case of `C[C@@H]1CN([C@@H](C)CO)C(=O)c2cc(NC(=O)C3CCCCC3)ccc2O[C@@H](C)CCCCO[C@@H]1CN(C)Cc1ccc(C(=O)O)cc1`, the outcome was inactive. `C[C@H](CO)N1C[C@H](C)[C@@H](CN(C)S(=O)(=O)c2cn(C)cn2)OCCCC[C@H](C)Oc2ccc(NC(=O)Cc3ccccc3)cc2C1=O`: the compound was called inactive. The same measure for `O=C(O)c1cccc(S(=O)(=O)Nc2ccc(O)cc2Sc2nc3ccccc3s2)c1`: “inactive”. The same measure for `C[C@H]1CN([C@@H](C)CO)C(=O)c2cc(N(C)C)ccc2O[C@@H]1CN(C)C(=O)Nc1ccc2c(c1)OCO2`: “inactive”; for `C[C@H]1CN([C@@H](C)CO)C(=O)Cc2cc(N(C)C)ccc2O[C@@H]1CN(C)S(=O)(=O)c1ccc(F)cc1`: “inactive”; for `C[C@@H]1CN([C@H](C)CO)C(=O)Cc2cc(NC(=O)C3CC3)ccc2O[C@H]1CN(C)Cc1ccc2c(c1)OCO2`: “inactive”. Under `O=C1O[C@@H](c2ccccc2)[C@@H](c2ccccc2)N2[C@@H](c3ccc(O)cc3)[C@]3(C(=O)Nc4ccccc43)[C@@H](C(=O)O)[C@H]12` stands “inactive”; under `Cc1cc(C)c2nc(-c3cccnc3)cc(C(=O)Nc3sc(Cc4ccccc4)cc3C(N)=O)c2c1`, “inactive”; under `CC(C)NC(=O)Nc1ccc2c(c1)C(=O)N([C@@H](C)CO)C[C@@H](C)[C@H](CN(C)C(=O)Cc1ccccc1)OCCCC[C@H](C)O2`, “inactive”. For `O=C1O[C@@H](c2ccccc2)[C@@H](c2ccccc2)N2[C@@H](c3ccccc3OCCO)[C@]3(C(=O)Nc4ccc(C#CC5(O)CCCCCC5)cc43)[C@@H](C(=O)N3CCCCCCC3)[C@H]12`, the call was inactive. Take `C[C@@H]1CN([C@@H](C)CO)C(=O)Cc2cc(NC(=O)CCN3CCOCC3)ccc2O[C@@H]1CN(C)C(=O)Nc1cccc2ccccc12`: the call was inactive. Consider `CNC[C@H]1OCCCC[C@@H](C)Oc2ccc(NC(=O)c3ccccc3)cc2C(=O)N([C@@H](C)CO)C[C@H]1C`, for which the outcome was inactive.

On to `Cc1noc(C)c1S(=O)(=O)Nc1ccc2c(c1)C(=O)N([C@@H](C)CO)C[C@@H](C)[C@H](CN(C)C(=O)NC(C)C)OCCCC[C@@H](C)O2`, for which the result was active. The same measure for `CCn1c(SCC(=O)Nc2sc3c(c2C#N)CCCC3)nnc1-c1ccccc1O`: “inactive”; for `C[C@H](CO)N1C[C@H](C)[C@H](CN(C)Cc2ccc(C(=O)O)cc2)Oc2c(NC(=O)C3CCOCC3)cccc2C1=O`: “inactive”.
